Data as given in PubChem BioAssay AID2606 (The Scripps Research Institute Molecular Screening Center, 2010).
The whole screen tested about 320,000 compounds, of which about 160 (0.05%) were called active. Shown is part of a subset that was picked to be rich in actives. Values without a mark were called inactive. No stated cut-off is given here; in the data, active means inhibition above about 38%; inactive means the rest.

What follows are molecules tested against Serine protease Rv3671c (Mycobacterium tuberculosis (strain ATCC 25618 / H37Rv)) (UniProt P9WHR9) (assay: inhibition of M. tuberculosis membrane protease Rv3671c – biochemical, fluorescence polarization, M. tuberculosis H37Rv, primary screen (AID 2606;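 further: extracellular domain of Rv3671c used as enzyme; 0% = enzyme with DMSO and 100% = no enzyme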)). Conditions: at 5.96 µM; hits give high values.
Chain of Serine protease Rv3671c (Mycobacterium tuberculosis (strain ATCC 25618 / H37Rv)) (P9WHR9 whole entry, looked up, the tested form may be a part): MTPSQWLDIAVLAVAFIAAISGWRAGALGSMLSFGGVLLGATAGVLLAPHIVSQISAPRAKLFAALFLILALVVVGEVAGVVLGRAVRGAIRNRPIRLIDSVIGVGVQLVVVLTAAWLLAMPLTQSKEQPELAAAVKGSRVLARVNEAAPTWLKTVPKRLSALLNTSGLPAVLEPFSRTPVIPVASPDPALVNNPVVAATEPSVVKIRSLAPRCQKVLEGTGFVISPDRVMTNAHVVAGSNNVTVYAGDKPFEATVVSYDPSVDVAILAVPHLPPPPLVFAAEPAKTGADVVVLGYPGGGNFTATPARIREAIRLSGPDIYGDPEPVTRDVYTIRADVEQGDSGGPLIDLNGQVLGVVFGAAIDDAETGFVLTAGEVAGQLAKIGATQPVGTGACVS

| Compound | inhibition [%] |
| --- | --- |
| CCOc1ccc(S(=O)(=O)N(CC(=O)NCC(F)(F)F)Cc2ccco2)cc1 | 4.73 |
| COC(=O)COc1cccc2c(=O)n(CC(=O)NCc3ccccc3)ccc12 | -8.57 |
| CCn1c(SCC(=O)Nc2ccc(Br)cc2)nc2sc3c(c2c1=O)CCN(C)C3 | -7.34 |
| COc1ccc(SC[C@H](Cc2ccccc2)N2CCN(CCc3ccccc3)CCC2=O)cc1 | 1.82 |
| CCOc1ccc(S(=O)(=O)N2CCC(c3ccccc3)CC2)cc1C(=O)O | 2.59 |
| CC(C)n1c(-c2ccncc2)n[nH]c1=S | -6.36 |
| CCCCc1cc2c(s1)CCCC/C2=N/O | -4.78 |
| CS(=O)(=O)c1ccc(Cl)c(NC(=O)COC(=O)c2ncc(Cl)c(Cl)c2Cl)c1 | 0.74 |
| C=C1CCC(N(O)c2cc(C)on2)C(=C)CCC2C1CC2(C)C (centres undefined) | -8.68 |
| COCCn1c(N)c(NCc2ccccc2)c(=O)[nH]c1=O | -10.5 |
| CCCCn1c(=S)[nH]c2cc(S(=O)(=O)N3CCCCC3)ccc21 | -12.1 |
| CC1CCCN(C(C(=O)Nc2ccc(C(C)C)cc2)c2ccc3c(c2)OCO3)C1 (centres undefined) | 2.73 |
| CCCCn1c(N)c(N(CCOC)C(=O)c2cccc(S(=O)(=O)N(C)c3ccccc3)c2)c(=O)[nH]c1=O | 3.05 |
| CCC(C)[C@H](NC(=O)N1c2ccccc2NC(=O)[C@@H]1C(C)C)C(=O)N[C@@H](Cc1ccccc1)C(=O)O (some centres undefined) | 6.36 |
| O=C(O)c1ccc2c(=O)n3c(nc2c1)/C(=C/c1ccc(Cl)c([N+](=O)[O-])c1)CC3 | 8.14 |
| O=C(O)c1ccn(COc2ccc(Br)cc2)n1 | 5.52 |
| O=C(NC1CC1)C1=C[C@H](c2coc3ccccc3c2=O)C[C@H](OCCCCO)O1 | 2.33 |
| CCn1ncc(CNC(=O)C2(C)CC2(Br)Br)c1C (centres undefined) | -2.88 |
| CCCCN(CCCC)C(=O)CCS(=O)(=O)c1ccc2c(c1)n(C)c(=O)c(=O)n2C | -1.54 |
| C=CCN1CCN(C(=O)CCCc2ccccc2)CC1 | -7.87 |
| CCn1c(=O)cc(SCC(=O)NCCC2=CCCCC2)c2ccccc21 | 3.21 |
| O=C(CCc1nnc2ccc(NCc3ccccc3Cl)nn12)NCC1CCN(C2CCCC2)C1 (centres undefined) | -2.3 |
| NNC(=O)c1cnn(-c2ccccc2)c1C(F)(F)F | 2.2 |
| O=C1CCCN1CCCNC(=S)Nc1ccc(F)c(Cl)c1 | -6.09 |
| CCOC(=O)C1CCN(S(=O)(=O)c2ccc3c(c2)N(C(C)=O)CCO3)CC1 | 2.87 |
| COCCNc1nc2nonc2nc1N1CCCC1c1nccs1 (centres undefined) | -4.76 |
| OC(c1ccccc1)c1nccn1Cc1ccccc1 (centres undefined) | 0.91 |

| Compound | inhibition [%] |
| --- | --- |
| Cc1ccc2c(c1)N(CCCC(=O)NCc1cccnc1)C(=O)CO2 | 5.63 |
| C/C=C/C=C/C(=O)OCC(=O)Nc1ccc(Cl)cc1 | -1.55 |
| COc1ccc(NC(=O)C(C)SCc2ccccc2)cc1 (centres undefined) | 0.17 |
| C[C@@H](C(=O)Nc1ccc2ccccc2c1)[C@@H]1C[C@@]1(C)[C@@H](NC(=O)c1cccnc1)c1ccccc1 | -17.9 |
| Cc1ccc(S(=O)(=O)N[C@@H](Cc2ccccc2)C(=O)N2CCC(C(=O)N[C@H](C(=O)O)C(C)O)CC2)cc1 (some centres undefined) | -3.25 |
| COc1ccc(Br)cc1CN1CCN(C(=O)c2cccc(OC)c2OC)CC1 | -2.08 |
| O=C(CNS(=O)(=O)c1ccc2ccccc2c1)Nc1ccc(F)c(F)c1F | 2.38 |
| C=C(C)C(=O)Nc1cccc(C2=NOC3(C2)C[C@H](C(N)=O)N(C(=O)C(c2ccccc2)c2ccccc2)C3)c1 (some centres undefined) | -1.51 |
| C[C@H](NS(=O)(=O)c1ccc(Cl)cc1)C(=O)OCC(=O)N1CCOCC1 | 3.78 |
| CCN(CC)C(=O)CSc1nnc(-c2cnccn2)n1-c1ccc(C)cc1 | -10.7 |
| CCC(C)CCN1CCN=C1N(C)C (centres undefined) | -3.18 |
| CC(O)CN(Cc1ccc(Cl)cc1)CC(C)O (centres undefined) | 6.26 |
| O=C1Nc2cc(C(=O)N3CCN(c4ccc(F)cc4)CC3)ccc2NC1CSCc1cccc(F)c1 (centres undefined) | -19.6 |
| C/C(=N\NC(=O)NC1CCCCC1)c1ccc(OC(F)F)cc1OC(F)F | -2.17 |
| CCn1c(C)nc2cc(C(=O)NNS(=O)(=O)c3ccc(C)cc3C)ccc21 | -9.72 |
| CC(=O)N1CCc2c(sc(NC(=O)CCS(=O)(=O)c3ccc(C)cc3)c2C(N)=O)C1 | 8.49 |
| O=C(Nc1cc(S(=O)(=O)Nc2ccc(Cl)cc2)ccc1O)c1ccc(F)cc1F | -20 |
| CCCCNC(=O)C1(c2ccc(OC)cc2)CCOCC1 | 1.73 |
| O=C(COc1ccccc1Cl)N1CCCCCCC1 | -10.1 |
| O=C(CSc1nnc(-c2ccoc2)o1)N1CCOCC1 | 6.68 |
| O=S1(=O)CC(NCc2ccccc2)C(Nc2ccc(Cl)cc2)C1 (centres undefined) | -2.48 |
| COc1ccccc1NC(=S)N1CCN(C(c2ccccc2)c2ccccc2)CC1 | -3.52 |
| CCOC(=O)[C@@H]1[C@H]2COc3ccc(Br)cc3[C@H]2N2C(=O)N(c3ccc(Cl)cc3)C(=O)[C@@]12C | -4.24 |
| CC(C(=O)N1CCN(c2ccccc2F)CC1)c1ccc([N+](=O)[O-])cc1 (centres undefined) | 7.31 |
| CC1CC(=NNC(=O)C2COc3ccccc3O2)CC(C)(C)C1 (centres undefined) | -11 |
| O=C(CN(c1cc(C(F)(F)F)ccc1Cl)S(=O)(=O)c1ccccc1)NCc1cccnc1 | 4.36 |
| O=C(Nc1sc2c(c1-c1nc3ccccc3[nH]1)CCCC2)C1CC1 | -3.57 |
